# Measurements: PubChem BioAssay (NCI)
# The panel holds about 79,000 compounds, 15% with a hit somewhere; the sample as a whole holds those more often. Unmarked numbers belong to inactive results. Calls of active or inactive are those of the source. Rule as the data show it: active = growth inhibition above about 70%; inactive = the rest.
# Tests used:
# [1] = NCI Yeast Anticancer Drug Screen. Data for the rad50 strain (AID 155);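 also: 0% = growth of vehicle-only cultures of the same strain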; settings: S. cerevisiae rad50 strain growth inhibition; at 50.0 µM; active compounds read high
# How it was run: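 Compounds were tested on a yeast strain with an engineered DNA damage repair alteration; the reported value is growth inhibition normalised to vehicle treatment.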
# [2] = NCI Yeast Anticancer Drug Screen. Data for the mec2-1 strain (AID 157); settings: S. cerevisiae mec2-1 strain, at 50.0 µM, active compounds read high
# How it was run: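 mec2-1 yeast strain, carrying an alteration in DNA damage repair or cell cycle control, was exposed to compounds; growth inhibition was measured relative to vehicle-treated controls.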
# [3] = NCI Yeast Anticancer Drug Screen. Data for the sgs1 mgt1 strain (AID 161);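 also: 0% = growth of cultures given vehicle only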; settings: S. cerevisiae sgs1 mgt1 strain, at 50.0 µM, active compounds read high
# How it was run: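 Compounds are added to genetically altered yeast, and growth is compared with cultures given vehicle alone to give percent inhibition.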
# [4] = NCI Yeast Anticancer Drug Screen. Data for the cln2 rad14 strain (AID 165);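 also: 0% = growth equal to vehicle treated cultures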; settings: S. cerevisiae cln2 rad14 strain, at 50.0 µM, active compounds read high
# How it was run: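 Yeast carrying cln2 and rad14 alterations (cell cycle control and DNA damage repair) were exposed to compounds. Growth inhibition was measured against vehicle-treated controls.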
# [5] = NCI Yeast Anticancer Drug Screen. Data for the bub3 strain (AID 167); settings: S. cerevisiae bub3 mutant strain, at 50.0 µM, active compounds read high
# How it was run: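 Growth of a checkpoint-deficient yeast mutant is measured after compound exposure. Values represent inhibition relative to vehicle.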
# [6] = NCI Yeast Anticancer Drug Screen. Data for the mlh1 rad18 strain (AID 175); settings: S. cerevisiae mlh1 rad18 strain growth inhibition; at 50.0 µM; active compounds read high
# How it was run: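 Growth inhibition of the yeast strain was measured after compound exposure and expressed relative to vehicle-treated controls. The strain carries defined defects in DNA damage repair.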
Structure (SMILES),growth inhibition [1],growth inhibition [2],growth inhibition [3],growth inhibition [4],growth inhibition [5],growth inhibition [6]
C[C@@]1(Cc2ccccc2)C(=O)N2[C@@H](CO)C(c3ccccc3)O[C@]2(C)c2ccccc21 (some centres not stated),-10.8%,4.7%,-14.7%,-6.05%,-8.8%,-29.3%
O=[N+]([O-])c1ccc(NC(c2ccccc2)c2ccc3cccnc3c2O)cc1 (configuration not stated),-6.35%,-20.1%,0.2%,-15.3%,-2.75%,-10.3%
COc1ccc(-n2[nH]c3c(cnc4ccccc43)c2=O)cc1,6.35%,-33.9%,-33%,-10.8%,-22.8%,2%
O=C(O)Cc1[nH]c(=O)[nH]c(=O)c1CCl,-27.9%,-7.75%,-10.1%,-1.3%,-19.2%,-18.1%
CC1=CC=NN2C(=O)[C@H](C)C2C1 (some centres not stated),5.8%,0.75%,0.3%,10.3%,-9.05%,9.6%
CC(C)c1ccc(/C=C/C(=O)c2ccc(F)cc2)cc1,14.6%,13.5%,16.5%,10.1%,5.05%,17.6%
CC(=O)Nc1cccc(Oc2ccc(Cl)cc2[N+](=O)[O-])c1,13%,-6.6%,-2.75%,-5.2%,2.35%,7.95%
COc1cc(/C=N\N=C(/C)c2ccc(C)cc2C)cc(OC)c1OC,21.4%,23.1%,24.8%,22.9%,24.9%,24.6%
CCCCOc1ccc([N+](=O)[O-])cn1,20.8%,-14.6%,3.15%,26.1%,-7.6%,9.15%
COc1ccc(C2CC(=O)NC2=O)cc1OC (configuration not stated),4.8%,17.4%,-6.55%,-12.2%,1.8%,-5.65%
O=C1CC2(CC(=O)N1CCc1c[nH]c3ccccc13)OCCO2,-1.35%,9.05%,10.1%,-0.5%,20.6%,-6.15%
CCC(=O)Oc1cc(C(C)(C)C)c(OC(=O)CC)cc1C(C)(C)C,3.45%,-13.9%,10.6%,12.3%,10.9%,35.4%
CC1NC(=O)C(C)C(c2ccccc2)N(N=O)C1c1ccccc1 (configuration not stated),-10.7%,7.8%,14.6%,0.05%,-25.6%,11%
CCCC(=O)OCCc1ccccc1,12.8%,10.3%,16.4%,-65.5%,5.1%,-26%
CCOc1ccc(N(O)C(C)=O)cc1,1.9%,-10.4%,3%,-43.4%,-8.75%,0%
O=C(O)C1CC2CC2C1 (configuration not stated),2.6%,12%,-2.8%,9.9%,16.1%,9.1%
COc1ccc(CCNC(=S)NCCc2ccc(OC)cc2)cc1,11.8%,12.8%,-1.4%,-28%,-7.25%,-21%
O=C(OCC(O)C(O)C(O)COC(=O)c1ccccc1)c1ccccc1 (configuration not stated),-11.6%,-5.05%,-25.4%,-23.6%,-22.8%,-13.1%
C=CCOC(=O)CC(=C)C(=O)OCC=C,8.5%,26.4%,-8.95%,-4.7%,-5.65%,-3.55%

Structure (SMILES),growth inhibition [1],growth inhibition [2],growth inhibition [3],growth inhibition [4],growth inhibition [5],growth inhibition [6]
O=C1NC(N2CCCCC2)=N/C1=C\c1ccccc1,25.7%,-8.45%,-6.1%,23.7%,-10.5%,-16.4%
Cc1cc2ccccc2c2cc3ccccc3cc12,-2.35%,-6.4%,8.45%,11.8%,-2.05%,7.75%
O=C(O)C1CSCN1 (configuration not stated),-3.85%,-22.9%,-3.2%,1.1%,1%,18.3%
O=C(NC(CSSCC(NC(=O)OCc1ccccc1)C(=O)O)C(=O)O)OCc1ccccc1 (configuration not stated),-8.6%,-31.4%,-2.4%,-4.1%,-33%,-25.2%
Cc1nc(Cl)nc2c1C(=O)Nc1ccccc1N2,27.2%,14.4%,0%,2.95%,28.1%,15.9%
Cc1cc2c(C#N)c3ccccc3c(=O)n2c2ccccc12,-0.95%,6.75%,-1.25%,-7.4%,-13.7%,3.4%
CC(=O)CC(C)(C)N,-0.1%,-9.7%,-1.4%,-6.05%,3.1%,-2.1%
C=CCC(O)CC=C,-8%,-47.5%,7.15%,-6.5%,5.2%,-1.7%
Cc1cc(Cl)ccc1NC(=O)Nc1c(Oc2ccc(Cl)cc2)ccc(Cl)c1S(=O)(=O)O,76.8% (active),36.8%,55.5%,3.85%,-0.75%,45.9%
Cn1ncc2c(NCc3ccccc3)ncnc21,13.2%,3.15%,23.1%,-44%,2.7%,0.5%
CC1CC(O)CC(C)(C)C1.CC1CC(O)CC(C)(C)C1.CC1CC(O)CC(C)(C)C1.CC1CC(O)CC(C)(C)C1.[Ti] (configuration not stated),13.9%,-4.65%,23.2%,15.1%,32.5%,31.9%
COC(=O)/C=C/c1ccc(OC(C)=O)c(OC)c1,-1.9%,3.55%,-13.6%,-19.1%,16.6%,-4.9%
Cc1ccc(SC(C)/C=C/NNC2=NC(c3ccccc3)C(c3ccccc3)=NN2)cc1 (configuration not stated),35.2%,10.2%,6.05%,30.4%,13.7%,24.1%
CC1CCC(OC(=O)Cc2ccccc2)CC1 (configuration not stated),26.7%,18%,9.55%,-15.1%,18.5%,24.6%
C[Si](Cn1ccc(=O)n(C[Si](C)(c2ccccc2)c2ccccc2)c1=O)(c1ccccc1)c1ccccc1,-3.7%,-7.65%,-12.3%,-13.9%,-2.4%,15.2%
CN(C)CC(O)CO (configuration not stated),38.5%,-4%,-6.5%,-45.1%,21.7%,22%
Cc1onc(-c2c(F)cccc2Cl)c1-c1ncc(-c2ccc(Cl)cc2)o1,3.05%,3.3%,29.4%,0.8%,29.8%,16.4%
N#Cc1c(N)nc2c(c(-c3ccc(Cl)cc3)nn2-c2ccccc2)c1C#N,-2.45%,-17.4%,-34.8%,11.1%,-23.9%,6.1%
